PubChem BioAssay (NCATS)
A number with no mark means an inactive call. Records with an inconclusive call do not appear. Active and inactive are the calls of the source. Unless noted, calls follow the shape of the dose curve; as a rule, active = well fitted curve in the direction sought with a large enough effect; inconclusive = small, poorly fitted or top-dose-only effect, or another doubt; inactive = no such curve, though single readings can be large; an effect the other way counts as inactive or inconclusive.

test system: not listed separately; test: Inducers of the Endoplasmic Reticulum Stress Response (ERSR) in human glioma: Validation (AID 504836); settings: human glioma cells, ER stress response reporter; series mostly up to 38.3 µM; activation: at the top concentration; also: 0% is about no effect
Procedure, shortened: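 Stably transfected U87-MG human glioma cells carrying a GRP78-based luminescent sensor were seeded at 1000 cells/well, pin-dosed with compounds and incubated 16 h. Luciferase reagent was then added, and end-point luminescence was read after 10 min at room temperature.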

First: COc1cc(NS(C)(=O)=O)ccc1Nc1c2ccccc2nc2ccccc12
Second: Cc1ccc(Cl)c(Nc2ccccc2C(=O)O)c1Cl
The “activation” value of the first is lower: -3.07% for the first, 3.82% for the second.

First: O=c1[nH]c(=O)n([C@H]2C[C@H](O)[C@@H](CO)O2)cc1Br
Second: CCn1cc(C(=O)O)c(=O)c2cc(F)c(N3CCNC(C)C3)c(F)c21 (configuration not stated)
The “activation” value of the first is lower: -4.26% for the first, -0.628% for the second.

Compared with `Clc1ccc2nsnc2c1NC1=NCCN1`, `CN1CCN(CC(=O)N2c3ccccc3C(=O)Nc3cccnc32)CC1` is higher in “activation” value: -4.09% for the first, 0.906% for the second.

Compared with `CNC[C@H](O)c1cccc(O)c1`, `CC(C)NCC(O)c1ccc(NS(C)(=O)=O)cc1` (configuration not stated) is lower in “activation” value: -2.53% for the first, -2.63% for the second.

First: C=CC(N)CCC(=O)O (configuration not stated)
Second: NCCCCCC(=O)O
The “activation” value of the first is lower: -3.31% for the first, -1.03% for the second.

Going from `CCN1CCC[C@H]1CNC(=O)c1cc(S(N)(=O)=O)ccc1OC` to `CC(=O)OCC1=C(C(=O)O)N2C(=O)[C@@H](NC(=O)Cc3cccs3)[C@H]2SC1`, the “activation” value rises from -3.06% to 2.12%.

Compared with `O=C1NCC2(CCN(CCc3ccccc3)CC2)O1`, `Cc1nc2ccccn2c(=O)c1CCN1CCC(C(=O)c2ccc(F)cc2)CC1` is higher in “activation” value: -1.8% for the first, -0.871% for the second.

Compared with `Nc1cc(=O)[nH]c(N)n1`, `C[C@@H](O)[C@H]1C(=O)N2C(C(=O)O)=C(SCCN=CN)C[C@H]12` is lower in “activation” value: 0.0828% for the first, -1.86% for the second.

First: CCCCCN(C)CCC(O)(P(=O)(O)O)P(=O)(O)O
Second: NCCCNCCSP(=O)(O)O
The “activation” value of the first is lower: -4.53% for the first, 1.55% for the second.

Going from `CN(C)CCOC(=O)COc1ccc(Cl)cc1` to `C[C@](N)(Cc1ccc(O)cc1)C(=O)O`, the “activation” value rises from 0.5% to 0.788%.

Going from `FC(F)(F)c1ccccc1-n1ccnc1` to `CC(C)C(=O)c1c(C(C)C)nn2ccccc12`, the “activation” value rises from -5.84% to -1.23%.

For `CC[N+](CC)(CC)CCOc1cccc(OCC[N+](CC)(CC)CC)c1OCC[N+](CC)(CC)CC`, the “activation” value was -5.57%.

target: Ubiquitin carboxyl-terminal hydrolase 1 (Homo sapiens) (UniProt O94782); test: Inhibitors of USP1/UAF1: Pilot qHTS (AID 504865); settings: purified USP1/UAF1, Ub-rhodamine cleavage fluorescence; series mostly up to 114 µM; activity change, negative = inhibition: at the top concentration; also: nearly all actives have a fitted effect of over 35% in size; also: potency is read from the fitted curve at half-maximal effect;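 as to activity change, negative = inhibition: rhodamine fluorescence freed from ubiquitin-rhodamine substrate followed over time; top concentration of the series differs between compounds; % is scaled to controls: 0 for no effect and ±100 for the full control effect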
Sequence (O94782 whole entry, looked up): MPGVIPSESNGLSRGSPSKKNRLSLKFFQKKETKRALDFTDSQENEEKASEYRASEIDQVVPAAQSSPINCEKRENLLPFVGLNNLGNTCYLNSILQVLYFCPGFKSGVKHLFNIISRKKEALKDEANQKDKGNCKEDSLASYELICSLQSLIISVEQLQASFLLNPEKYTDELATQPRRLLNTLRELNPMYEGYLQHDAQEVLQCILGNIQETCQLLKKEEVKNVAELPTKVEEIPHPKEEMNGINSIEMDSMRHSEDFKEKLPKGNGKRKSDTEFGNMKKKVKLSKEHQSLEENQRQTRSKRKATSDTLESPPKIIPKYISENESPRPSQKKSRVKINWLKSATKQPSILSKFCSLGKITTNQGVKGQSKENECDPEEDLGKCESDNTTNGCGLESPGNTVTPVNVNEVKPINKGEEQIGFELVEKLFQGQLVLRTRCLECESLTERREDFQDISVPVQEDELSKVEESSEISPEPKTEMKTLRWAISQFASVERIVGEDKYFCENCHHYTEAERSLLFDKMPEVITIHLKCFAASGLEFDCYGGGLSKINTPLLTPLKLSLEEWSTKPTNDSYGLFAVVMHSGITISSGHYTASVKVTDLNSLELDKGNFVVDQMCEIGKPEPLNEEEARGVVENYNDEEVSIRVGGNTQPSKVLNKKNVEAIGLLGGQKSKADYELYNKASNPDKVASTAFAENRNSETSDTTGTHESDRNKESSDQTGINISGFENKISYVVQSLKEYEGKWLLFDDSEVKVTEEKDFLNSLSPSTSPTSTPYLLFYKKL
Procedure, shortened: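 USP1/UAF1 complex (1nM) preincubated with compound 15 min at room temperature, then Ub-Rho substrate (150nM final) added. Fluorescence read kinetically at 480/540 nm, 6 reads every 60 seconds. Buffer: 50mM HEPES pH 7.8, 0.5mM EDTA, 0.1 mg/ml BSA, 1mM TCEP, 0.01% Tween-20.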

First: CCOC(=O)CC(SP(=S)(OC)OC)C(=O)OCC (configuration not stated)
Second: COP(=S)(OC)SCN1C(=O)c2ccccc2C1=O
The “activity change, negative = inhibition” value of the first is lower: -8.82% for the first, -6.72% for the second.

Compared with `CCC1(c2ccccc2)C(=O)N(COC)C(=O)N(COC)C1=O`, `COc1cc(OC)c(OC)cc1C=O` is lower in “activity change, negative = inhibition” value: -2.67% for the first, -8.77% for the second.

For `CC(C)(C)c1ccc(O)cc1`, the “activity change, negative = inhibition” value was -6%.

In the case of `O=C1OC(c2ccc(O)c(S(=O)(=O)O)c2)(c2ccc(O)c(S(=O)(=O)O)c2)c2c(Br)c(Br)c(Br)c(Br)c21`, the Potency is reported as 50.1 µM (active).
With `Cc1cc(C(C#N)c2ccc(Cl)cc2)c(Cl)cc1NC(=O)c1cc(I)cc(I)c1O` (configuration not stated) the Potency was 50.1 µM (active).
In the case of `CC[N+](CC)(CC)CCOc1cccc(OCC[N+](CC)(CC)CC)c1OCC[N+](CC)(CC)CC`, the Potency is reported as “inactive”.
For `CCC1(CC)C(=O)C=CNC1=O`, the Potency was “inactive”.
For `Cc1cc(=O)n(-c2ccccc2)n1C`, the Potency was “inactive”.
For `FC1(F)C(F)(F)C(F)(F)C2(F)C(F)(F)C(F)(F)C(F)(F)C(F)(F)C2(F)C1(F)F` (configuration not stated), the Potency was 79.4 µM (active).

target: Estrogen receptor (Homo sapiens) (UniProt P03372); test: qHTS assay for small molecule antagonists of estrogen receptor alpha signaling (AID 588513; active = well fitted curve in the direction sought with a large enough effect in the signal ratio, with a control signal flat, not every such curve was filed as active; the % refers to the signal ratio; also: % is scaled to controls: 0 for no effect and ±100 for the full control effect); settings: ER-alpha-UAS-bla HEK293, beta-lactamase ratio, antagonist mode; series mostly up to 76.9 µM; activity, negative = inhibition: at the top concentration
Sequence (P03372 whole entry, looked up): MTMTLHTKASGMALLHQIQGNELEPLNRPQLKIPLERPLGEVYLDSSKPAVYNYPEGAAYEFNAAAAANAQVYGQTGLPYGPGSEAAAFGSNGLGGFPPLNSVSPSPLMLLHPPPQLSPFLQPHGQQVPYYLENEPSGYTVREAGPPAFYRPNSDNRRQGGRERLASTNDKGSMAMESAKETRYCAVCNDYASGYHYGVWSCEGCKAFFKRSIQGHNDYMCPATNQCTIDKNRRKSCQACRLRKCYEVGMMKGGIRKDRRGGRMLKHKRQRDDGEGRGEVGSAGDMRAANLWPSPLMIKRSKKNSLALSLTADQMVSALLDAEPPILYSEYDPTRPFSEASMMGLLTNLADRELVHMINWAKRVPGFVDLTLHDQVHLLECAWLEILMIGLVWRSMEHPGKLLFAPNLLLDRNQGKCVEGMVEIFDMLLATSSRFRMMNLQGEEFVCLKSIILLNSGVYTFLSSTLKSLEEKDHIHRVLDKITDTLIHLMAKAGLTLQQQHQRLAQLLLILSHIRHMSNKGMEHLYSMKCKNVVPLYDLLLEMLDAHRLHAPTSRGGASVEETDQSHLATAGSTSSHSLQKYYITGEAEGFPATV
Procedure, shortened: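 ER-alpha-UAS-bla GripTite HEK 293 cells in medium with 2% charcoal/dextran-treated FBS were preincubated 4 h at 37 C, dosed with compound (1:2 titration), stimulated with 0.5nM 17-beta-estradiol for 18 h, then read by CCF4 beta-lactamase fluorescence.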

With `CCOC(=O)CC(SP(=S)(OC)OC)C(=O)OCC` (configuration not stated) the outcome was “inactive”.

Going from `COc1cc(OC)c(OC)cc1C=O` to `O=C(Oc1ccccc1)c1ccccc1O`, the “activity, negative = inhibition” value falls from 14.9% to -13.2%.
